Assay results published in article PMC4102417.

Each molecule was assayed on murine 3T3 fibroblasts (assay: primary screen, percent viability or growth; higher = less effect of the substance).
Experimental: Similarly, for measuring the cytotoxicity concentration (CC50) for 3T3 fibroblast cells, cultures were incubated with drugs for 72 hours and developed using Alamar Blue (Alamar Biosciences Inc, Sacramento, CA) as previously described.

Row | SMILES | Mammalian (3T3) cell % growth at 10 uM [%]
1 | CN(C)CC/C=C1/c2ccccc2Sc2ccc(Cl)cc21 | 97.1
2 | Nc1nc(=S)c2[nH]cnc2[nH]1 | 98.3
3 | CC1=CC(=O)c2ccccc2C1=O | 0.5
4 | CN1CCc2c(c3ccccc3n2Cc2ccccc2)C1.O=S(=O)(O)c1cccc2c(S(=O)(=O)O)cccc12 | 100
5 | C=C1C(=O)O[C@H]2[C@H]1CC/C(C)=C/CC[C@@]1(C)O[C@@H]21 | 0.7
6 | O=c1cc(-c2ccccc2)oc2cc(O)cc(O)c12 | 43
7 | N[C@H](C(=O)O)[C@@H]1CC(Cl)=NO1 | 48.2
8 | O=C1C=C2C(=CCOC2O)O1 (stereo not shown) | 0.5
9 | Cl.Fc1ccc(C2CCNCC2COc2ccc3c(c2)OCO3)cc1 (stereo not shown) | 100
10 | OCCN1CCN(CCCN2c3ccccc3Sc3ccc(Cl)cc32)CC1 | 66.6
11 | NCCc1ccc(O)c(O)c1 | 2.4
12 | COC(=O)c1cc(O)c(=O)c2c(O)c(O)ccc2c1 | 92.2
13 | C=CC(C)(O)CCC1C(=C)CC(OC(C)=O)C2C(C)(C)CCCC12C (stereo not shown) | 63.7
14 | Clc1ccc(C(OCCN2CCCCC2)c2ccccc2)cc1 (stereo not shown) | 100
15 | CC(=O)OC1CCC2(C)C(CC(OC(C)=O)C3(C)C2CCC2(C)C(c4ccoc4)OC(=O)C4OC423)C1(C)C (stereo not shown) | 96.7
16 | Oc1ccc(Cl)c2cccnc12 | 49.7
17 | CC1(C)C(=O)C=CC2(C)C1=C(O)C(=O)C1(C)C2CCC2(C)C(c3ccoc3)CC3OC321 (stereo not shown) | 25.5
18 | CC[C@H](C)C(=O)O[C@H]1CCC=C2C=C[C@H](C)[C@H](CC[C@@H]3C[C@@H](O)CC(=O)O3)[C@H]21 | 2.9
19 | Cc1cc2nc3c(=O)[nH]c(=O)nc-3n(C[C@H](O)[C@H](O)[C@H](O)CO)c2cc1C | 0.9
20 | COc1c2c(cc3occ(-c4ccc5c(c4)OCO5)c(=O)c13)OC(C)(C)C=C2 | 68.2

Row | SMILES | Mammalian (3T3) cell % growth at 10 uM [%]
21 | Clc1ccc(COC(Cn2ccnc2)c2ccc(Cl)cc2Cl)c(Cl)c1 (stereo not shown) | 100
22 | Cc1coc2c1C(=O)C(=O)c1c-2ccc2c1CCCC2(C)C | 44.3
23 | CCCCCCCC/C=C/CCCCCCCCOP(=O)([O-])OCC[N+](C)(C)C | 93.7
24 | O=C1C=CC(=O)c2c(O)cccc21 | 66.4
25 | COC(=O)C1(C)CCC2(C)CCC3(C)C4=CC=C5C(=CC(=O)C(O)=C5C)C4(C)CCC3(C)C2C1 (stereo not shown) | 0.6
26 | CN1CCC(=C2c3ccccc3CCc3sccc32)CC1.O=C(O)CC(O)C(=O)O | 86.5
27 | Oc1ccc(O)cc1 | 93.9
28 | CC(C)C[C@H]1C(=O)N2CCC[C@H]2[C@]2(O)O[C@](NC(=O)[C@@H]3C=C4c5cccc6[nH]c(Br)c(c56)C[C@H]4N(C)C3)(C(C)C)C(=O)N12.CS(=O)(=O)O | 92.1
29 | COC(=O)CCC(C)C1CCC2C3C(O)CC4CC(O)CCC4(C)C3CC(O)C12C (stereo not shown) | 81
30 | COc1ccc(-c2cc(=O)c3ccccc3o2)cc1OC | 86.4
31 | COc1cc(/C=C/C(=O)N2CCC=CC2=O)cc(OC)c1OC | 1
32 | CC(=O)OC1CCC2(C)C3=C(CCC2C1(C)C)C1(C)CCC(C(C)CCC=C(C)C)C1(C)CC3 (stereo not shown) | 87.6
33 | COc1ccc2[nH]cc(CCN)c2c1.Cl | 24.2
34 | CC(C)C(C)/C=C/C(C)C1CCC2C3=CC=C4CC(O)CCC4(C)C3CCC21C (stereo not shown) | 99.6
35 | O=c1[nH]c(=O)n([C@H]2C[C@H](O)[C@@H](CO)O2)cc1F | 86.2
36 | CSc1ccc2c(c1)N(CCC1CCCCN1C)c1ccccc1S2 (stereo not shown) | 45.7
37 | COc1cc2ccc(=O)oc2c(O)c1O | 100
38 | O=c1cc(-c2ccc(O)cc2)oc2cc(O)cc(O)c12 | 73.6
39 | CN1CCN(CCCN2c3ccccc3Sc3ccc(C(F)(F)F)cc32)CC1 | 94.7
40 | CC(=O)Oc1ccc(Cl)c2cccnc12 | 0.5
